# Screens deposited in PubChem BioAssay by several laboratories.
# The full list was thinned out, with hits kept by preference.
# Bead autofluor = counter-screen for toxin protease inhibitors: compound fluorescence; compound autofluorescence counterscreen, microsphere flow cytometry; hits give high values; fluorescence intensity (no concentration beside the values); 360,000 compounds, 3.1% hits; AID 624483; in the data active means fluorescence intensity above about 16000; inconclusive means no clear call, values can overlap the other calls
# BoNT-A LC inh2 = inhibitors of Botulinum neurotoxin A light chain protease; multiplex microsphere protease substrate cleavage, flow cytometry; inhibition, % at 10 µM; 360,000 compounds, 0.17% hits; AID 588499; further: plate controls were buffer without enzyme for full effect and enzyme alone for no effect
# Anthrax LF prot = inhibitors of Bacillus anthracis lethal factor protease. multiplex microsphere protease cleavage assay, LF. inhibition, % at 10 µM. 360,000 compounds, 0.12% hits. AID 588501; further: plate controls were buffer without enzyme for full effect and enzyme alone for no effect
# BoNT F protease = inhibitors of Botulinum neurotoxin F light chain protease | Multiplex microsphere protease cleavage assay, flow cytometry | inhibition, % at 10 µM | 360,000 compounds, 0.22% hits | AID 588497; in the data active means inhibition above about 35%, passing the limit was not always enough; inconclusive means no clear call, values can overlap the other calls; further: plate controls were buffer without enzyme for full effect and enzyme alone for no effect
# TcdB GH inh = TcdB glycohydrolase inhibition. P18177. TcdB glycohydrolase enzymatic assay, plate reader. inhibition, % at 9.99 µM. 350,000 compounds, 0.24% hits; in the data active means inhibition above about 10%
# The depositor's hits bear a star; u = inconclusive; x = no result shown. Unless noted, no stated cut-off is given here; in the data, active means inhibition above about 30%; inconclusive means no clear call, values can overlap the other calls; inactive means below that.
SMILES,Bead autofluor,BoNT-A LC inh2,Anthrax LF prot,BoNT F protease,TcdB GH inh
CC(C)Sc1n[nH]c(=O)n1-c1cccc(C(F)(F)F)c1,3571,u,-14,u,0
C[C@@H]1CN([C@H](C)CO)C(=O)c2cccc(NC(=O)Nc3ccccc3)c2O[C@@H]1CN(C)C(=O)Nc1ccc2c(c1)OCO2,x,x,x,x,2
COc1ccc(-c2nnc3ccc(SCC(=O)NCc4ccco4)nn23)cc1,8467,0,3,7,x
CCCCn1nnnc1NCc1ccc(N(CC)CC)cc1,23951*,-2,-4,-3,x
CN(C)CCNC(=O)C1CCCNC1=O (stereo unspecified),22891*,u,0,-3,x
COc1ccc(OC)c(NC(=O)C2CCN(Cc3cnn(-c4ccccc4)c3-n3cccc3)CC2)c1,20746*,-2,-4,-4,x
CCN(CC)C(=O)CSc1nnc(-c2ccc(S(=O)(=O)N3CCCC3)cc2)o1,22144*,u,-1,-1,x
C[C@@H]1CN([C@H](C)CO)C(=O)c2cc(NS(=O)(=O)c3cccs3)ccc2O[C@@H](C)CCCCO[C@H]1CN(C)Cc1ccccc1,x,x,x,x,2
Cc1ccc(S(=O)(=O)Oc2ccc(/C=C3\N=C(c4cccc(C)c4)OC3=O)cc2)cc1,21802*,4,3,4,x
O=C(NC(Cc1ccccc1)C(=O)NCc1ccccn1)c1ccco1 (stereo unspecified),17464*,-2,-4,-7,x
O=C(c1ccc2c(c1)OCCO2)C1CCN(S(=O)(=O)c2ccccc2F)CC1,23887*,u,-7,-1,x
O=C(NC1CCCC1)N1CC2(C1)[C@H](c1ccccc1)[C@H](CO)N2S(=O)(=O)Cc1ccccc1,x,x,x,x,0
C#CCn1c(S(=O)(=O)Cc2ccc(F)cc2)nc(-c2ccccc2)c1-c1ccccc1,16327*,0,-5,-4,x
CN(C)CC(=O)N[C@H]1CC[C@H](CCn2cc(C3CC3)nn2)O[C@@H]1CO,x,x,x,x,0
CCN1C(=O)C(CC(=O)N2CCN(C(c3ccccc3)c3ccccc3)CC2)N(CC)C1=O (stereo unspecified),16806*,-1,-2,0,x
CCS(=O)(=O)c1ccc2oc(Nc3cc(C)cc(C)c3)nc2c1,20341*,-1,-2,-2,x
O=C(C[C@H]1CC[C@H]2[C@@H](COC[C@@H](O)CN2C(=O)c2ccccc2)O1)Nc1nccs1,x,x,x,x,0
CCOc1ccc(C2C(C#N)=C(N)Oc3cc(C)n(CCN(C)C)c(=O)c32)cc1OCC (stereo unspecified),16485*,0,-2,0,x
O=[N+]([O-])c1ccc(N2CCCCCC2)c2nonc12,14674,53*,26,115*,3
CC1CCCC(C)N1C(=O)COC(=O)CSc1ccc(C(N)=O)cc1[N+](=O)[O-] (stereo unspecified),21171*,-64,-18,-110,1
O=C(O)c1cc(N2N=C(C(F)(F)F)/C(=C/C=C/c3ccco3)C2=O)ccc1Cl,4197,2,2,20,-2
Cc1nn(Cc2c(F)c(F)c(F)c(F)c2F)c(C)c1NC(=O)c1cccc(COc2ccccc2Cl)c1,20980*,3,-10,4,x
CCOc1ccc(/C=N/NC(=O)c2nnn(-c3nonc3N)c2COc2ccc(F)cc2)cc1,3360,-4,-14,u,0
COc1ccc(NC(=O)Nc2ccc3c(c2)CC(=O)N([C@H](C)CO)C[C@@H](C)[C@@H](CN(C)C(=O)Nc2ccc4c(c2)OCO4)O3)cc1,x,x,x,x,0
COc1ccc(C2C(=O)N(C3CCCCC3)CC(=O)N2CC2COc3ccccc3O2)cc1 (stereo unspecified),21276*,5,-2,7,x
SMILES,Bead autofluor,BoNT-A LC inh2,Anthrax LF prot,BoNT F protease,TcdB GH inh
CC1C(C#N)=C(N)OC2=C1C(=O)CC(C)(C)C2 (stereo unspecified),6110,0,-4,-5,x
FC(F)(F)c1nc2ncc(Cl)cc2[nH]1,20866*,-1,0,0,2
COc1cc(/C=C/c2sc3ccccc3[n+]2CCCS(=O)(=O)[O-])ccc1O,2593,0,-1,0,10*
COc1ccc(C2C(=O)N(C3CCCCC3)CC(=O)N2Cc2ccc3c(c2)OCO3)cc1 (stereo unspecified),15747,3,-2,0,0
Cc1noc(C)c1NC(=O)N(C)C[C@H]1Oc2cc(C#CCC3CCCC3)ccc2S(=O)(=O)N([C@H](C)CO)C[C@H]1C,x,x,x,x,0
CCOC(=O)CSc1nc2cc(OCC)ccc2cc1C#N,u,-2,-1,5,0
Cc1ccc(/C=C2/SC(=S)N(C3CCCCC3)C2=O)o1,3828,39*,24,26,1
O=C([C@H]1[C@H](CO)[C@H]2Cn3c(cccc3=O)[C@H]2N1CCC(F)(F)F)N1CCCCC1,x,x,x,x,-2
COc1ccc(NC(=O)N(C)C[C@@H]2OCCCC[C@H](C)Oc3ccc(NC(=O)NC(C)C)cc3C(=O)N([C@@H](C)CO)C[C@@H]2C)cc1,x,x,x,x,0
COC(=O)C1C(=O)C2=C(CC1C)NC(C)=C(C(=O)OC(C)C)C2c1ccc(C)o1 (stereo unspecified),23601*,0,2,-2,x
CC(C)C(=O)Nc1cccc(C(=O)NCc2ccc(S(N)(=O)=O)cc2)c1,18546*,7,-16,12,x
Cc1ccc(NC(=O)c2cc(-c3cccs3)on2)cc1,3274,-1,3,-4,x
Cc1c(Cl)cccc1NC(=O)C(=O)NNC(=O)c1ccccc1F,4509,-1,4,-14,0
C[C@H](CO)N1C[C@H](C)[C@@H](CN(C)S(C)(=O)=O)Oc2ncc(C3=CCCC3)cc2C1=O,x,x,x,x,1
CC(C)(C)OC(=O)N[C@@H](Cc1ccccc1)c1nnc(SCC(=O)O)o1,6783,1,12,-1,x
O=C(c1ccccc1C(F)(F)F)N1CCN(S(=O)(=O)c2ccccc2)CC1,19835*,1,2,1,x
Nn1c(SCC(=O)Nc2cccc(F)c2)nnc1C1CCCCC1,22029*,1,-3,4,x
Cn1c(-c2ccc(F)cc2)cnc1NCc1cccc(F)c1,4025,0,-1,4,x
CCCC(=O)n1nc(-c2cccnc2)nc1N,23837*,u,-2,-5,x
C[C@@H]1CN([C@H](C)CO)C(=O)Cc2cc(NC(=O)Nc3ccc4c(c3)OCO4)ccc2O[C@H]1CN(C)CC1CCCCC1,x,x,x,x,-1
c1coc(-c2nc3nc4ccccc4nc3n2CC2CCCO2)c1 (stereo unspecified),22833*,3,4,1,x
O=C(C[C@H]1C[C@H]2c3cc(NC(=O)NC4CCCCC4)ccc3O[C@H]2[C@H](CO)O1)NCc1ccccn1,x,x,x,x,-1
Cc1noc(C)c1NC(=O)Nc1ccc2c(c1)C(=O)N([C@@H](C)CO)C[C@@H](C)[C@H](CN(C)C(=O)c1ccccc1)OCCCC[C@@H](C)O2,x,x,x,x,-1
CCN(CC(=O)Nc1ccc2c(c1)OCCO2)S(=O)(=O)c1ccc(C)cc1,17435*,-2,2,-4,x
COc1cc(S(=O)(=O)N2CCN(c3ccccc3F)CC2)ccc1Cl,20773*,-1,-3,-3,x
COCC(=O)N(C)C[C@@H]1Oc2cc(-c3ccncc3)ccc2S(=O)(=O)N([C@@H](C)CO)C[C@@H]1C,x,x,x,x,-1
CC(C)COc1ccc(-c2nnc(-c3ccco3)o2)cc1,17184*,-3,-2,-6,x
CCc1nc(SCC(=O)NNC(=O)C2CCCCC2)c2ccccc2n1,21748*,u,-2,-8,x
